Assay results taken from article PMC8384837, “Expanding the binding specificity for RNA recognition by a PUF domain”.
Substitutions are numbered along the chain they refer to.

Columns and labels:
Assay in all cases: yeast three-hybrid, YBZ-1, SC-Leu-His + 0.5 mM 3-AT, 4 days
Conditions in all cases: tags: N-Gal4 AD-HA kept; label: inside an RPR1-promoter hybrid RNA with tandem MS2 sites; ssRNA
PUM1 PUF domain R4-PYD = PUM1 PUF domain R4-PYD (Homo sapiens, UniProt Q14671 828-1176, N971P;H972Y;Q975D)
Method in brief: (§1)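 The interaction score is the logarithmic change in variant frequency from input to selection. It uses log2, with a pseudocount of 1 for absent variants, and frequencies came from PCR-amplified, Illumina-sequenced repeat regions. The libraries were Pumilio-1 PUF domains randomized at the three base-contacting residues per repeat, co-expressed with matching RNA elements in strain YBZ-1 (LexA–MS2 coat fusion, HIS3 reporter). Plating lasted four days on SC-Leu (input) or SC-Leu-His + 0.5 mM 3-AT (selection).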

PUM1 PUF domain R4-EYG = PUM1 PUF domain R4-EYG (Homo sapiens, UniProt Q14671 828-1176, N971E;H972Y;Q975G)
Method in brief: as §1

PUM1 PUF domain R5-LHS = PUM1 PUF domain R5-LHS (Homo sapiens, UniProt Q14671 828-1176, C1007L;R1008H;Q1011S)
Method in brief: as §1

PUM1 PUF domain R5-GRT = PUM1 PUF domain R5-GRT (Homo sapiens, UniProt Q14671 828-1176, C1007G;Q1011T)
Method in brief: as §1

PUM1 PUF domain R5-RGA = PUM1 PUF domain R5-RGA (Homo sapiens, UniProt Q14671 828-1176, C1007R;R1008G;Q1011A)
Method in brief: as §1

PUM1 PUF domain R5-QKR = PUM1 PUF domain R5-QKR (Homo sapiens, UniProt Q14671 828-1176, C1007Q;R1008K;Q1011R)
Method in brief: as §1

PUM1 PUF domain R1-EKK = PUM1 PUF domain R1-EKK (Homo sapiens, UniProt Q14671 828-1176, S863E;R864K;Q867K)
Method in brief: as §1

PUM1 PUF domain R8-KHV = PUM1 PUF domain R8-KHV (Homo sapiens, UniProt Q14671 828-1176, N1122K;Y1123H;Q1126V)
Method in brief: as §1

PUM1 PUF domain R3-YWW = PUM1 PUF domain R3-YWW (Homo sapiens, UniProt Q14671 828-1176, C935Y;R936W;Q939W)
Method in brief: as §1

PUM1 PUF domain R3-FCG = PUM1 PUF domain R3-FCG (Homo sapiens, UniProt Q14671 828-1176, C935F;R936C;Q939G)
Method in brief: as §1

PUM1 PUF domain R3-DRE = PUM1 PUF domain R3-DRE (Homo sapiens, UniProt Q14671 828-1176, C935D;Q939E)
Method in brief: as §1

PUM1 PUF domain R3-WCR = PUM1 PUF domain R3-WCR (Homo sapiens, UniProt Q14671 828-1176, C935W;R936C;Q939R)
Method in brief: as §1

PUM1 PUF domain R6-RYC = molecular target: T1, PUM1 PUF domain R6-RYC (Homo sapiens, UniProt Q14671 828-1176, N1043R;Q1047C)
T1 sequence: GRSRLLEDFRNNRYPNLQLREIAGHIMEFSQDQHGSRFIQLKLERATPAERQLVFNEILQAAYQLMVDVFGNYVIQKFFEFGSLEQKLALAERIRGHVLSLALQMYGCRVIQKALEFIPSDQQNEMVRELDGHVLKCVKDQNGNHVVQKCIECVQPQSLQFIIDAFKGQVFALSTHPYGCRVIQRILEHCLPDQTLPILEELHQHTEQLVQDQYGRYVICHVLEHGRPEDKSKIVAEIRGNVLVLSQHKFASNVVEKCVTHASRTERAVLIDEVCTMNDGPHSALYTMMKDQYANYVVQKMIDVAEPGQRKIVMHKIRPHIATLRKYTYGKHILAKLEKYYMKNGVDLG
Method in brief: as §1

PUM1 PUF domain R6-SWS = molecular target: T2, PUM1 PUF domain R6-SWS (Homo sapiens, UniProt Q14671 828-1176, N1043S;Y1044W;Q1047S)
T2 sequence: T1 sequence with R216S, Y217W, C220S
Method in brief: as §1

PUM1 PUF domain R6-GWR = molecular target: T3, PUM1 PUF domain R6-GWR (Homo sapiens, UniProt Q14671 828-1176, N1043G;Y1044W;Q1047R)
T3 sequence: T1 sequence with R216G, Y217W, C220R
Method in brief: as §1

PUM1 PUF domain R3-PFF = PUM1 PUF domain R3-PFF (Homo sapiens, UniProt Q14671 828-1176, C935P;R936F;Q939F)
Method in brief: as §1

With “GGCUAGAACUAGUGGAUCCCCCGGCGCCCGGCGGCUCGAGCCCGGGUAAGUGUAUAUAGUCUGCAUGCCGCCGGGCGCCAUGCCUGCAGGUCGACUCUAGAAAACAUG” the binding signal (PUM1 PUF domain R4-PYD) was 5.78 log2 enrichment (interaction score) and the binding signal (PUM1 PUF domain R4-EYG) was 1.12 log2 enrichment (interaction score).
With “GGCUAGAACUAGUGGAUCCCCCGGCGCCCGGCGGCUCGAGCCCGGGUAAGUGUCAAUAGUCUGCAUGCCGCCGGGCGCCAUGCCUGCAGGUCGACUCUAGAAAACAUG” the binding signal (PUM1 PUF domain R5-LHS) was 2.24 log2 enrichment (interaction score), the binding signal (PUM1 PUF domain R5-GRT) was 0.6 log2 enrichment (interaction score) and the binding signal (PUM1 PUF domain R5-RGA) was 2.27 log2 enrichment (interaction score). For the same sequence, the binding signal (PUM1 PUF domain R5-QKR) was 5.65 log2 enrichment (interaction score).
“GGCUAGAACUAGUGGAUCCCCCGGCGCCCGGCGGCUCGAGCCCGGGUAAGUGUAAAUUGUCUGCAUGCCGCCGGGCGCCAUGCCUGCAGGUCGACUCUAGAAAACAUG” was tested, and the binding signal (PUM1 PUF domain R1-EKK) was 2.94 log2 enrichment (interaction score).
With “GGCUAGAACUAGUGGAUCCCCCGGCGCCCGGCGGCUCGAGCCCGGGUAAGUGUGAAUAGUCUGCAUGCCGCCGGGCGCCAUGCCUGCAGGUCGACUCUAGAAAACAUG” the binding signal (PUM1 PUF domain R5-GRT) was 2.87 log2 enrichment (interaction score).
With “GGCUAGAACUAGUGGAUCCCCCGGCGCCCGGCGGCUCGAGCCCGGGUAAGCGUAAAUAGUCUGCAUGCCGCCGGGCGCCAUGCCUGCAGGUCGACUCUAGAAAACAUG” the binding signal (PUM1 PUF domain R8-KHV) was 2.09 log2 enrichment (interaction score).
In the case of “GGCUAGAACUAGUGGAUCCCCCGGCGCCCGGCGGCUCGAGCCCGGGUAAGUGUAAGUAGUCUGCAUGCCGCCGGGCGCCAUGCCUGCAGGUCGACUCUAGAAAACAUG”, the binding signal (PUM1 PUF domain R3-YWW) is reported as 4.57 log2 enrichment (interaction score), the binding signal (PUM1 PUF domain R3-FCG) is reported as 5.32 log2 enrichment (interaction score) and the binding signal (PUM1 PUF domain R3-DRE) is reported as 5.66 log2 enrichment (interaction score). The binding signal (PUM1 PUF domain R3-WCR) was 4.82 log2 enrichment (interaction score).
With “GGCUAGAACUAGUGGAUCCCCCGGCGCCCGGCGGCUCGAGCCCGGGUAAGUGUUAAUAGUCUGCAUGCCGCCGGGCGCCAUGCCUGCAGGUCGACUCUAGAAAACAUG” the binding signal (PUM1 PUF domain R5-LHS) was 5.04 log2 enrichment (interaction score), the binding signal (PUM1 PUF domain R5-GRT) was 3.02 log2 enrichment (interaction score) and the binding signal (PUM1 PUF domain R5-RGA) was 1.01 log2 enrichment (interaction score).
With “GGCUAGAACUAGUGGAUCCCCCGGCGCCCGGCGGCUCGAGCCCGGGUAAGUGUAAAUAGUCUGCAUGCCGCCGGGCGCCAUGCCUGCAGGUCGACUCUAGAAAACAUG” the binding signal (PUM1 PUF domain R6-RYC) was 4.42 log2 enrichment (interaction score), the binding signal (PUM1 PUF domain R6-SWS) was 4.04 log2 enrichment (interaction score) and the binding signal (PUM1 PUF domain R5-GRT) was 2.94 log2 enrichment (interaction score). For the same sequence, the binding signal (PUM1 PUF domain R6-GWR) was 6.56 log2 enrichment (interaction score), the binding signal (PUM1 PUF domain R4-EYG) was 3.15 log2 enrichment (interaction score) and the binding signal (PUM1 PUF domain R3-FCG) was 0.82 log2 enrichment (interaction score). The binding signal (PUM1 PUF domain R3-PFF) was 1.1 log2 enrichment (interaction score).
